Test in all cases: NCI-60 one-dose screen, 48 h (100 = growth as untreated, 0 = no growth, -100 = all killed)
What all share (details): 10 µM unless noted

The subject of experiment [1] is T-47D breast.
Experiment [2] has as its system BT-549 breast.
For experiment [3], the system named is MDA-MB-435 melanoma.
Experiment [4] concerns SW-620 colon.
For experiment [5], the system named is MCF7 breast.
The subject of experiment [6] is HCC-2998 colon.
Experiment [7] deals with KM12 colon.
The test system of experiment [8] is HCT-116 colon.

This is part of a sample that, as a whole, favours compounds with a hit. Of some 83,000 tested, about 20% had one in any assay.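 For each line, cells grew in 96-well plates with the test compound present at a single concentration for 48 hours.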 A number with no mark means an inactive call. Calls of active or inactive are those of the source. Rule for the calls: active = growth percent below 10; inactive = the rest.

On to `CC1=C2CC/C(C)=C/CC[C@]3(C)O[C@H]3CC/C(C)=C/[C@H]2OC1`, for which the growth in experiment [1] is 86%; in experiment [2], 106%; in experiment [3] it was 98.7%; in experiment [4], 107%; in experiment [5], 105%; in experiment [6] it was 99.6%. For the same compound, the growth in experiment [7] was 120%.

On to `CCN1C2CCC1/C(=C\c1ccccc1)C(=O)/C2=C/c1ccccc1`, for which the growth in experiment [1] is 56.9%; in experiment [2] it was 48.6%; in experiment [3], 30.7%; in experiment [4], 42.4%; in experiment [5], 25.2%; in experiment [6] it was 80.1%. Besides, in experiment [7], the growth was 20.6%.

Turning to `Cc1ccc(S(=O)(=O)OC[C@]23CCC(C)(C)C[C@H]2C2=CC[C@@H]4[C@@]5(C)CCCNC(C)(C)[C@@H]5CC[C@@]4(C)[C@]2(C)CC3)cc1`, the growth in experiment [1] was 1.19% (active); in experiment [2] it was 88.2%; in experiment [3], 31%; in experiment [4] it was -71.3% (active); in experiment [5] it was 23.8%; in experiment [6], -12.3% (active). Moreover, the growth in experiment [7] is -1.94% (active).

Take `N#Cc1c(-c2cccc(Cl)c2)cc(-c2cccnc2)[nH]c1=O`: the growth was 87.3% in experiment [1]; 72.5% in experiment [2]; 2.97% (active) in experiment [3]; 71.1% in experiment [4]; 48.2% in experiment [5]; 98.6% in experiment [6]. In experiment [7], the growth is 65.6%.

Take `C#Cc1cccc(Nc2ncnc3cc(NC(=O)CCl)ccc23)c1`: the growth was -52.7% (active) in experiment [1]; -76.7% (active) in experiment [2]; -70.8% (active) in experiment [3]; -61.6% (active) in experiment [4]; -50.4% (active) in experiment [5]; -88.3% (active) in experiment [6]. Moreover, the growth in experiment [7] was -74.3% (active).

On to `Nc1cc(-c2ccc(Cl)cc2)nn1-c1nnc(/C=C/c2ccco2)c(=O)[nH]1`, for which the growth in experiment [1] was 62.7%; in experiment [2], 72%; in experiment [3] it was 62.8%; in experiment [4], 49.3%; in experiment [5] it was 45.9%; in experiment [6], 48.5%. For the same compound, the growth in experiment [7] is 56%.

Consider `C[N+]1=C(/C=C/c2ccccc2Cl)C(C)(C)c2ccccc21`, for which the growth in experiment [1] is 86.4%; in experiment [2], 109%; in experiment [3], 100%; in experiment [4], 92.4%; in experiment [5], 94.7%; in experiment [6], 103%. Further, in experiment [7], the growth was 96.6%.

In the case of `O=C(C[C@]1(O)C(=O)Nc2ccc(Br)cc21)c1ccco1`, the growth in experiment [1] was 104%; in experiment [2] it was 109%; in experiment [3], 112%; in experiment [4], 95.5%; in experiment [5] it was 94.2%; in experiment [6], 115%. Moreover, the growth in experiment [7] is 101%.

Regarding `CCCCCc1ccc(S(=O)(=O)Nc2ccc3nc(N)oc3c2)cc1`, the growth in experiment [1] is 36.1%; in experiment [2] it was 61.9%; in experiment [3], 50.3%; in experiment [4], 76.8%; in experiment [5], 31.8%; in experiment [6], 98.5%. Further, the growth in experiment [7] is 64.1%.

Consider `CCN(CCNc1ccc(C)c2sc3cc(Cl)ccc3c(=O)c12)CC(C)(C)O`, for which the growth is 69.5% in experiment [1]; 84.9% in experiment [2]; 35.2% in experiment [3]; 82.2% in experiment [4]; 58.5% in experiment [5]; 39.6% in experiment [6]. Besides, the growth in experiment [7] is 40.5%.

For the compound `COc1ccc(Nc2ncc(C#N)c(NCCCNC(=O)C3CCC3)n2)cc1`, the growth in experiment [1] is 109%; in experiment [2], 70.6%; in experiment [3], 68.5%; in experiment [4], 41.5%; in experiment [5], 63.7%; in experiment [6] it was 97.2%. For the same compound, in experiment [7], the growth is 64.2%.

In the case of `N#Cc1ccccc1-c1ccc(CN2C(=O)S/C(=C\c3ccc(Br)cc3)C2=O)cc1`, the growth in experiment [1] was 85.3%; in experiment [2] it was 95.9%; in experiment [3] it was 94.5%; in experiment [4], 103%; in experiment [5], 95%; in experiment [6], 98.9%. Moreover, in experiment [7], the growth is 98.9%.

In the case of `COc1ccc(-c2cc(C(=O)N3N=C(c4ccc(N)cc4)CC3c3ccc(Cl)cc3)c3ccccc3n2)cc1` (centres undefined), the growth is 47.4% in experiment [1]; 8.43% (active) in experiment [2]; -12.9% (active) in experiment [3]; 29.2% in experiment [4]; 13.9% in experiment [5]; 21.5% in experiment [6]. In addition, the growth in experiment [7] was 20.7%.

As to `CCOc1ncc([N+](=O)[O-])c(OCC)n1`, the growth in experiment [1] is 106%; in experiment [2], 105%; in experiment [3] it was 124%; in experiment [4] it was 111%; in experiment [5], 93.8%; in experiment [6], 99.4%. In addition, the growth in experiment [7] is 117%.

In the case of `CC(C)(C)CC(C)(C)Nc1c(-c2c(O)c3ccccc3oc2=O)nc2sc3ccccc3n12`, the growth was 15.9% in experiment [1]; 51.9% in experiment [2]; 47.9% in experiment [3]; 21.3% in experiment [4]; 28.9% in experiment [5]; 52.6% in experiment [6]. In experiment [7], the growth is 45.1%.

With `CCOC(=O)CC[C@H](NC(=O)c1ccc(N(C)Cc2cnc3nc(N)nc(N)c3n2)c2ccccc12)C(=O)OCC`, the growth in experiment [1] is 53.9%; in experiment [2] it was 51.1%; in experiment [3], 37.4%; in experiment [4] it was 22%; in experiment [5], 18.4%; in experiment [6], 35.6%. Moreover, in experiment [7], the growth is 23.8%.

Regarding `COc1cc2c(c(OC)c1OC)C(=O)CC(c1cccc(C(=O)Nc3ccc(C#N)cc3)c1)O2` (centres undefined), the growth is 9.48% (active) in experiment [1]; 33% in experiment [2]; 63% in experiment [3]; 97.8% in experiment [4]; 48.7% in experiment [5]; 98.2% in experiment [6]. Moreover, in experiment [7], the growth was 79.1%.

As for `CC(=O)N1N=C(c2ccc(Nc3nc(Nc4ccc(F)cc4)nc(Nc4ccc(F)cc4)n3)cc2)CC1c1ccc(N(C)C)cc1` (centres undefined), the growth is 25% in experiment [1]; 63.9% in experiment [2]; 6.22% (active) in experiment [3]; 63.7% in experiment [4]; 42.2% in experiment [5]; 67.5% in experiment [6]. Also, the growth in experiment [7] was 39.8%.

On to `c1cc(OCCN2CCCCC2)ccc1CNc1ccc2nc(CCC3CCCCC3)[nH]c2c1`, for which the growth was -29.6% (active) in experiment [1]; 73.6% in experiment [2]; -54.2% (active) in experiment [3]; 2.97% (active) in experiment [4]; -3.08% (active) in experiment [5]; -13.5% (active) in experiment [6]. The growth in experiment [7] was 43%.

For the compound `Fc1ccc(/C=C/[C@@H]2C[C@@H](F)CCO2)cc1`, the growth in experiment [1] is 101%; in experiment [2], 100%; in experiment [3], 97.9%; in experiment [4] it was 90.2%; in experiment [5], 91.3%; in experiment [6] it was 60.6%. In addition, the growth in experiment [7] was 105%.

On to `CC(C)CCC[C@@H](C)[C@H]1CC[C@H]2[C@@H]3CC=C4c5sc(Nc6cc(C(F)(F)F)cc(C(F)(F)F)c6)nc5CC[C@]4(C)[C@H]3CC[C@]12C`, for which the growth was 95.7% in experiment [1]; 98.9% in experiment [2]; 104% in experiment [3]; 100% in experiment [4]; 107% in experiment [5]; 101% in experiment [6]. In addition, in experiment [7], the growth was 102%.

For `CN1C(=O)/C(=C/c2ccc(C(=O)Nc3ncc(Cc4cc(Cl)ccc4Cl)s3)cc2)SC1=S`, the growth is 59.8% in experiment [1]; 85.2% in experiment [2]; 5.7% (active) in experiment [3]; 62.8% in experiment [4]; 67.4% in experiment [5]; 83.1% in experiment [6]. For the same compound, the growth in experiment [7] was 49.8%.

Take `CC1(C)N=C(N)N=C(N)N1c1cc(Cl)ccc1Cl`: the growth in experiment [1] was 95.2%; in experiment [2], 85.2%; in experiment [3], 108%; in experiment [4], 42.2%; in experiment [5], 65.7%; in experiment [6] it was 94.8%. Besides, the growth in experiment [7] was 94%.

With `CC(C)(C)c1ccc(C(=O)N/N=C/c2ccc(O)cc2O)cc1`, the growth is 33.1% in experiment [1]; 32% in experiment [2]; 34.3% in experiment [3]; 30% in experiment [4]; 8.44% (active) in experiment [5]; 19.4% in experiment [6]. Further, the growth in experiment [7] is 12.5%.

As to `Cc1ccc(Cc2cnc(NC(=O)/C=C/c3ccc(C)o3)s2)cc1`, the growth was 35.5% in experiment [1]; 72.3% in experiment [2]; -52.5% (active) in experiment [3]; 12.3% in experiment [5]; 27.7% in experiment [8]; 65.2% in experiment [6]. The growth in experiment [7] is 16.5%.

As to `Cc1cccc(NC(=O)Cn2cc(CN3CCN(c4ccnc5cc(Cl)ccc45)CC3)nn2)c1`, the growth in experiment [1] is 83.8%; in experiment [2] it was 86.2%; in experiment [3], 93.4%; in experiment [5] it was 88.2%; in experiment [8] it was 95.3%; in experiment [6], 102%. For the same compound, the growth in experiment [7] was 81.6%.

On to `C=CCN=c1sc(-c2ccc3ccccc3c2)cn1NC(=O)c1cc2ccc1CCc1ccc(cc1)CC2`, for which the growth in experiment [1] is 20.8%; in experiment [2], 53.9%; in experiment [3], 67.5%; in experiment [5] it was 35.9%; in experiment [8], 27.1%; in experiment [6] it was 89.1%. Moreover, in experiment [7], the growth was 56.6%.
